# In PubChem BioAssay (NCATS):
# Inconclusive results are not listed. Active and inactive are the calls of the source. Calls follow the shape of the dose curve; as a rule, active = well fitted inhibition curve with a large enough effect; inconclusive = small, poorly fitted or top-dose-only effect; inactive = flat fitted curve, though single readings scatter. Where a SMILES comes first, the peptide text is derived from it. Bridges are numbered along the chain shown (N, C = ends). [ ]: non-standard residue; d: D form. The star is where a group is joined. X2 = CC[C@H](C)CCCCC(=O)*; Dab = NCC[C@H](N)C(=O)O
# Columns and labels:
# [1] = Drug repurposing screens with cells derived from glioblastoma tumor samples (AID 1345199); details: GBM patient neurospheres viability, ATP luminescence, 48 h; also: nearly all actives have a fitted effect of over 40% in size
# How it was run: (§1)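 Primary testing used CD133+ neurospheres from four GBM patients, seven concentrations, 48 h exposure and ATP-based viability; confirmation added three slower-growing patient lines.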
# [2] = test system: astro; experiment: as above; details: viability, ATP luminescence, 48 h; series mostly up to 45.9 µM
# How it was run: as §1
# [3] = at 45.9 µM (top of the series), tumour line B
# [4] = at 45.9 µM (top of the series), tumour line D
# [5] = at 46 µM (top of the series), tumour line A
# [6] = at 46.1 µM (top of the series), tumour line C
# [7] = at 20 µM (top of the series), tumour line C
# [8] = at 21.2 µM (top of the series), tumour line B
# [9] = at 21.2 µM (top of the series), tumour line D
# [10] = at 21.3 µM (top of the series), tumour line A
# % is scaled to controls: 0 for no effect and ±100 for the full control effect; potency is read from the fitted curve at half-maximal effect.
compound,measurement,setting,value
CC(O)[C@@H]1NC(=O)[C@H](Cc2ccccc2)NC(=O)[C@H](C(C)O)NC(=O)[C@H](CCCCN)NC(=O)[C@H](Cc2c[nH]c3ccccc23)NC(=O)[C@H](Cc2ccccc2)NC(=O)[C@H](Cc2ccccc2)NC(=O)[C@H](CC(N)=O)NC(=O)[C@H](CCCCN)NC(=O)[C@@H](NC(=O)CNC(=O)[C@H](C)N)CSSC[C@@H](C(=O)O)NC(=O)[C@H](CO)NC1=O (stereo not given in full),"activity, negative = cell killing",[1]; [3],-13.9% (inactive)
same,"activity, negative = cell killing",[1]; [4],-20.3% (inactive)
same,"activity, negative = cell killing",[1]; [5],-21.3% (inactive)
same,"activity, negative = cell killing",[1]; [6],-3.11% (inactive)
same,Potency,[2],inactive
NC[C@H]1O[C@H](O[C@H]2[C@H](O)[C@@H](O[C@H]3O[C@H](CO)[C@@H](O)[C@H](N)[C@H]3O)[C@H](N)C[C@@H]2N)[C@H](O)[C@@H](O)[C@@H]1O,"activity, negative = cell killing",[1]; [7],3.71% (inactive)
same,"activity, negative = cell killing",[1]; [8],-14.2% (inactive)
same,"activity, negative = cell killing",[1]; [9],0.603% (inactive)
same,"activity, negative = cell killing",[1]; [10],-23.6% (inactive)
same,Potency,[2],inactive
C[C@H](N)C(=O)N[C@@H](C)P(=O)(O)O,"activity, negative = cell killing",[1]; [3],-6.14% (inactive)
same,"activity, negative = cell killing",[1]; [4],-11.2% (inactive)
same,"activity, negative = cell killing",[1]; [5],-15.6% (inactive)
same,"activity, negative = cell killing",[1]; [6],-19.1% (inactive)
same,Potency,[2],inactive
CO[C@H]1C[C@H](O[C@H]2[C@H](C)[C@@H](O[C@@H]3O[C@H](C)C[C@H](N(C)C)[C@H]3O)[C@@H](C)C[C@]3(CO3)C(=O)[C@H](C)[C@@H](O)[C@@H](C)[C@@H](C)OC(=O)[C@@H]2C)O[C@@H](C)[C@@H]1O,"activity, negative = cell killing",[1]; [7],-8.16% (inactive)
same,"activity, negative = cell killing",[1]; [8],-0.194% (inactive)
same,"activity, negative = cell killing",[1]; [9],-29.4% (inactive)
same,"activity, negative = cell killing",[1]; [10],-24% (inactive)
same,Potency,[2],inactive
OC[C@@H](O)C(O)[C@H](O)CO,"activity, negative = cell killing",[1]; [3],-10.5% (inactive)
same,"activity, negative = cell killing",[1]; [4],-11.3% (inactive)
same,"activity, negative = cell killing",[1]; [5],-25% (inactive)
same,"activity, negative = cell killing",[1]; [6],11.8% (inactive)
same,Potency,[2],inactive
CC(C)(C)CC(C)(C)c1cc(Cc2cc(C(C)(C)CC(C)(C)C)cc(-n3nc4ccccc4n3)c2O)c(O)c(-n2nc3ccccc3n2)c1,"activity, negative = cell killing",[1]; [3],-3.94% (inactive)
same,"activity, negative = cell killing",[1]; [4],-1.11% (inactive)
same,"activity, negative = cell killing",[1]; [5],-36.5% (inactive)
same,"activity, negative = cell killing",[1]; [6],-23.5% (inactive)
same,Potency,[2],inactive
Cc1c(O)c(=O)ccn1C,"activity, negative = cell killing",[1]; [3],-9.32% (inactive)
same,"activity, negative = cell killing",[1]; [4],-8.06% (inactive)
same,"activity, negative = cell killing",[1]; [5],-29.8% (inactive)
same,"activity, negative = cell killing",[1]; [6],-25.3% (inactive)
same,Potency,[2],inactive
NC(N)=NCC1COC2(CCCCC2)O1 (stereo not given),"activity, negative = cell killing",[1]; [7],-12.8% (inactive)
same,"activity, negative = cell killing",[1]; [8],-14.2% (inactive)
same,"activity, negative = cell killing",[1]; [9],-12.9% (inactive)
same,"activity, negative = cell killing",[1]; [10],-18.6% (inactive)
same,Potency,[2],inactive
COC1=C(OC)C(=O)C(C/C=C(\C)CC/C=C(\C)CC/C=C(\C)CC/C=C(\C)CC/C=C(\C)CC/C=C(\C)CC/C=C(\C)CC/C=C(\C)CC/C=C(\C)CCC=C(C)C)=C(C)C1=O,"activity, negative = cell killing",[1]; [3],2.27% (inactive)
same,"activity, negative = cell killing",[1]; [4],-1.65% (inactive)
same,"activity, negative = cell killing",[1]; [5],-4.78% (inactive)
same,"activity, negative = cell killing",[1]; [6],7.72% (inactive)
same,Potency,[2],inactive
CC[C@H](C)CCCCC(=O)N[C@@H](CCN)C(=O)N[C@H](C(=O)N[C@@H](CCN)C(=O)N[C@H]1CCNC(=O)[C@@H]([C@H](C)O)NC(=O)[C@H](CCN)NC(=O)[C@H](CCN)NC(=O)[C@H](CC(C)C)NC(=O)[C@@H](CC(C)C)NC(=O)[C@H](CCN)NC1=O)[C@@H](C)O (X2-[Dab]T[Dab][Dab][Dab][dL]L[Dab][Dab][dT]; lactam 4-C),"activity, negative = cell killing",[1]; [7],7.06% (inactive)
same,"activity, negative = cell killing",[1]; [8],-0.409% (inactive)
same,"activity, negative = cell killing",[1]; [9],-6.08% (inactive)
same,"activity, negative = cell killing",[1]; [10],-17.3% (inactive)
same,Potency,[2],inactive
CCCOc1cc(N)ccc1C(=O)OCCN(CC)CC,"activity, negative = cell killing",[1]; [7],3.99% (inactive)
same,"activity, negative = cell killing",[1]; [8],-3.15% (inactive)
same,"activity, negative = cell killing",[1]; [9],-24.1% (inactive)
same,"activity, negative = cell killing",[1]; [10],3.16% (inactive)
same,Potency,[2],inactive
CC(C)c1nc(N(C)S(C)(=O)=O)nc(-c2ccc(F)cc2)c1/C=C/C(O)CC(O)CC(=O)O (stereo not given),"activity, negative = cell killing",[1]; [3],-27.3% (inactive)
same,"activity, negative = cell killing",[1]; [6],-19% (inactive)
same,Potency,[1]; tumour line A,3.55 µM (active)
same,Potency,[1]; tumour line D,17.8 µM (active)
same,Potency,[2],10 µM (active)
CN[C@@H]1[C@@H](O[C@H]2O[C@H](CO)[C@@H](N)[C@H](O)[C@H]2O)O[C@H]2C[C@@H](N)[C@@H](O[C@H]3[C@H](O)[C@@H](O)[C@H](N)C[C@@H]3N)O[C@@H]2[C@@H]1O,"activity, negative = cell killing",[1]; [7],-7.39% (inactive)
same,"activity, negative = cell killing",[1]; [8],0.663% (inactive)
same,"activity, negative = cell killing",[1]; [9],2.67% (inactive)
same,"activity, negative = cell killing",[1]; [10],-16.4% (inactive)
same,Potency,[2],inactive
O=C1NCCN1c1ncc([N+](=O)[O-])s1,"activity, negative = cell killing",[1]; [7],-26.4% (inactive)
same,"activity, negative = cell killing",[1]; [8],-0.147% (inactive)
same,"activity, negative = cell killing",[1]; [9],-24% (inactive)
same,"activity, negative = cell killing",[1]; [10],-10.3% (inactive)
same,Potency,[2],inactive
O=C(O)/C=C/c1ccccc1,"activity, negative = cell killing",[1]; [3],-13.6% (inactive)
same,"activity, negative = cell killing",[1]; [4],12.4% (inactive)
same,"activity, negative = cell killing",[1]; [5],-20.1% (inactive)
same,"activity, negative = cell killing",[1]; [6],7.51% (inactive)
same,Potency,[2],inactive
